Experimental data from PubChem BioAssay AID2058 (Sanford-Burnham Center for Chemical Genomics, 2009).
The whole screen tested about 290,000 compounds, of which about 150 (0.052%) were called active. Only a selection was taken, and actives are over-represented in it overall. Potency and affinity values are given separately. A number with no mark means an inactive call.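 The calls were made as follows: active = inhibition of at least 50% with at least 30 cells and total cytoplasm GFP at most 10,000,000; inconclusive = under 30 cells or total GFP of 10,000,000 plus; inactive = the rest.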

Biological target: G-protein coupled receptor 35 (Homo sapiens) (UniProt Q9HC97)
Sequence (Q9HC97 whole entry, looked up): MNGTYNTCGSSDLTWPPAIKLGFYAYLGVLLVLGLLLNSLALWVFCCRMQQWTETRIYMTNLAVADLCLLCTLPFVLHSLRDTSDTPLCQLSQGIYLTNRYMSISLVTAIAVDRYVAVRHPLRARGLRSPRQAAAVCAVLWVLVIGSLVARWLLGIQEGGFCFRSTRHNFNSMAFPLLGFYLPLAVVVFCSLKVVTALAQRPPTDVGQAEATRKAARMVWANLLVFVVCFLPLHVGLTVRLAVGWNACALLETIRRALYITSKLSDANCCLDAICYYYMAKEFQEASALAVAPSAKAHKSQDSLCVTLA
Assay: inhibition of zaprinast-stimulated GPR35 beta-arrestin translocation – imaging, U2OS, beta-arrestin-GFP, zaprinast agonist, primary screen (AID 2058)
Settings: zaprinast antagonism, at 10 µM, hits give high values

Row | Structure (SMILES) | inhibition
1 | Cc1c2ccncc2c(C)c2c1[nH]c1ccccc12 | 57.9% (active)
2 | COc1cccc(C2CC3C(=O)C=CC2N3Cc2ccccc2)c1 (stereo not given) | 58.2% (active)
3 | CCOc1ccc(Cl)cc1CNCCc1ccc(F)cc1 | -1.9%
4 | Cc1ccc(C(=O)Nc2ccc(-n3ccnc3P(=O)(O)c3ccccc3)cc2)cc1 | -2.7%
5 | CN1/C(=C\C=C\C2=[N+](C)c3ccc4ccccc4c3C2(C)C)C(C)(C)c2ccccc21 | 111% (active)
6 | CN1/C(=C\C=Nc2ccccc2)C(C)(C)c2ccccc21 | -7.9%
7 | CN1/C(=C\C=C2C(=O)NC(=O)NC2=O)C(C)(C)c2ccccc21 | 1.5%
8 | CCCCNC(=O)NC(C(N)=O)P(=O)(OCC)OCC (stereo not given) | -6.8%
9 | COc1cccc(CN2CCCCC2c2cccnc2)c1 (stereo not given) | 11.2%
10 | Clc1ccc(NC2=NCCCS2)cc1Cl | -7.1%
11 | CCCNS(=O)(=O)c1ccc(OCC(=O)N2CCN(C)CC2)cc1 | 3.2%
12 | Cc1nccc2c1[nH]c1ccccc12 | 2.3%
13 | c1ccc2c(c1)[nH]c1cnccc12 | -1.7%
14 | COc1ccc(NC(=O)c2cn(CCC#N)nc2-c2cccc(Br)c2)cc1 | -0.5%
15 | COc1cccc(-c2nn(Cc3ccccc3)cc2C(=O)O)c1 | 21.1%
